HCV inhibitor – qHTS Assay for Inhibitors of Hepatitis C Virus (HCV); AID 651820, 2012; Huh7.5.1 HCVcc-Cre infection, luciferase reporter, 44 h; Potency, µM (series often up to 41.8 µM), inactives show at the highest dose activity change, negative = inhibition, usual class: inhibitors; 340,000 compounds, 3.4% hits; active = well fitted inhibition curve with a large enough effect; inconclusive = small, poorly fitted or top-dose-only effect, or another doubt; inactive = no such curve, though single readings can be large or run the other way; also: potency is read from the fitted curve at half-maximal effect
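After 44 h co-culture of compound, cells and HCVcc-Cre (~0.5 moi), substrate is added for 15 min at room temperature and luciferase measured over 15 sec. Cells were seeded at 1,000/well and pre-cultured 4 h.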
FMDV antiviral – High Throughput Screening for Foot and Mouth Disease Virus Antivirals; FMDV antiviral cell-based qHTS; Potency, µM (highest dose often 57.9 µM), without a hit: at the top dose activity change, negative = inhibition, most hits filed as inhibitors; 410,000 compounds, 1.2% hits; calls by dose curve; tested in HEK293T cells; also: read-out not given here; potency is read from the fitted curve at half-maximal effect; nearly all actives have a fitted effect of over 45% in size
HCMV inh – qHTS Assay for inhibitors of the human cytomegalovirus (HCMV); activity change, negative = inhibition, % at 57.5 µM; HFF cells, HCMV-luciferase reporter, 72 h; active compounds read low; AID 1259415, 2018; 410,000 compounds, 4.5% hits; in the data active = activity change below about -60%; inconclusive = no clear call, values can overlap the other calls; inactive = above about -39%
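After 16 h attachment at 37C, HFF cells received test compound and HCMV-luciferase (1 PFU/cell); reporter luminescence read 72 h later, data normalized against buffer-only and known inhibitor Salinomycin.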
Vaccinia Venus – qHTS for Stage-Specific Inhibitors of Vaccinia Orthopoxvirus: Venus Reporter Primary qHTS | Vaccinia virus Venus reporter expression, fluorescence | Potency, µM (highest dose often 36.5 µM), for inactives: at the highest dose activity change, negative = inhibition, usual class: inhibitors | 330,000 compounds, 0.46% hits; calls by dose curve; tested in A549 cells; also: potency is read from the fitted curve at half-maximal effect; nearly all actives have a fitted effect of over 30% in size
VACV mCherry inh – qHTS for Stage-Specific Inhibitors of Vaccinia Orthopoxvirus: mCherry Reporter Primary qHTS. Potency, µM (doses to about 36.5 µM), inactives show at the highest dose activity change, negative = inhibition, actives largely listed as inhibitors. AID 720579, 2013. 310,000 compounds, 0.63% hits. Vaccinia virus mCherry reporter infection, fluorescence; calls by dose curve; tested in A549 cells; also: potency is read from the fitted curve at half-maximal effect; nearly all actives have a fitted effect of over 35% in size
* = called active by the depositor; i = inactive; u = inconclusive; x = not tested or not shown; ! = not active in a repeat; [ ] = dose if it differs, or a comment. The list is not random: actives were taken first. Their share in the collection is about 7.3%. % is scaled to controls: 0 for no effect and ±100 for the full control effect.

SMILES	HCV inhibitor	FMDV antiviral	HCMV inh	Vaccinia Venus	VACV mCherry inh
COc1ccc(-c2cc(-c3ccc(C)cc3)n[nH]2)c(O)c1	u	43%	126	-30%	-26%
COCCn1c(=O)cnc2cnc(OC)nc21	x	-11%	x	x	x
CCOC(=O)C(C(=O)OCC)C(Nc1ccc(Br)cc1)c1ccccc1 (stereo unspecified)	15%	13µM*	5	x	x
CCC(C)NS(=O)(=O)c1ccc(S(=O)(=O)N2CCCC3(CCCCC3)C2)cc1 (stereo unspecified)	10µM*	u	-35	x	x
CC(=O)c1cccc(-c2csc3ncnc(Sc4nnnn4C)c23)c1	x	35µM*	u	x	x
CC(C)NC[C@H](O)COc1cccc2[nH]ccc12	u	-8%	-81*	-8%	-11%
CCCN1CCN(CCCNC(=O)c2cc3c(=O)n(CC)c4ccccc4c3s2)CC1	x	0%	u	-16%	-18%
COc1cc2nc(N3CCCN(C)CC3)nc(NC3CCN(Cc4ccccc4)CC3)c2cc1OC	x	x	x	11µM*!	u
Cc1ncc(Cc2ccccc2)c(C2CCN(S(=O)(=O)C[C@]34CC[C@H](CC3=O)C4(C)C)CC2)n1	x	46%	x	-19%	-19%
CC1=C(C(=O)Nc2ccc(C)cc2C)C(CC(C)C)n2nc(SCc3ccccc3C)nc2N1 (stereo unspecified)	x	11%	-7	-3%	-4%
Cc1cc(C)n(-c2ccc(NC(=O)C3CCN(Cc4cnc(C)s4)CC3)cc2)n1	-15%	-28%	-60*	-11%	-2%
CCC(=O)C1=C(c2ccc(OC)c(OC)c2)N(C(=O)CC)n2c(nnc2-c2ccc(C)cc2)S1	x	-11%	34	-6%	-4%
O=S(=O)(c1ccccc1)c1nc(NCc2ccccc2)sc1Cl	-15%	10%	-70*	1%	-13%
FC(F)Oc1ccc(NC(=S)Nn2cnnc2)cc1	5µM*	-18%	73	x	x
CCCN(CCC)S(=O)(=O)c1ccc2c(c1)N(CC(=O)NC(C)c1ccccc1)C(=O)CS2 (stereo unspecified)	x	-8%	0	-19%	-22%
COc1cccc(Cn2cnc3c(NS(=O)(=O)c4cccc(Cl)c4Cl)c(C)c(C)cc32)c1	13µM*	u	-24	x	x
CCCCCCN1Cc2ccccc2C1	9%	-8%	-17	1%	x
CC(=O)Nc1ccc(-n2c(C)ccc2C)cc1	2%	-4%	-36	x	x
CCOC(=O)C1(CCc2ccccc2)CCN(Cc2cccc3c2OCO3)CC1	10µM*	u	u	-13%	-21%
O=C1c2cccc3cccc(c23)C(=O)N1CC1CCN(CC(O)COc2ccc3ccccc3c2)CC1 (stereo unspecified)	7.9µM*	u	-19	x	x
CC(C)Oc1ccc(Nc2cc3[nH]c(-c4cccc(F)c4)cc3cn2)cc1	x	x	-30	x	x
COc1ccccc1Nc1c2ccccc2nc2ccccc12	10µM*	u	-99*	u	11µM*
O=C(N/N=C/c1ccc(N2CCOCC2)cc1)c1ccccc1OCCOc1ccccc1	8.9µM*	u	4	-19%	-30%
COc1cc(C)c(Cl)cc1S(=O)(=O)n1ccnc1C	-1%	x	-16	-16%	-19%
O=C(O)CCCC(=O)OCCCCc1cccs1	-4%	6%	-22	x	x
SMILES	HCV inhibitor	FMDV antiviral	HCMV inh	Vaccinia Venus	VACV mCherry inh
CN(CC(=O)Nc1cc(S(=O)(=O)N2CCCC2)ccc1Cl)Cc1cccs1	6.3µM*	-4%	-10	x	x
CCOc1ccc(CN2CCN(CC(O)Cn3c4ccccc4c4ccccc43)CC2)cc1 (stereo unspecified)	18%	-5%	-1	-12%	-3%
Cc1cccc2cc(CN(C(=O)c3ccc(-c4ccc(F)cc4)cc3)C3CC3)c(N3CCC(O)CC3)nc12	x	-19%	x	-20%	u
O=C(COC(=O)/C=C/c1cccc(C(F)(F)F)c1)NC(=O)NCc1ccco1	u	-4%	0	-15%	-14%
CC(=O)Nc1ccc(Oc2cc(C#N)c(C#N)cc2N2CCOCC2)cc1	-1%	-21%	13	-20%	x
COc1cc(NC(=O)CN2C(=O)C(=O)N(CC(C)C)C2=O)cc(OC)c1	u	0%	x	-12%	i
CN(Cc1ccccc1)C(=O)c1ccc(NC(=O)Cc2ccc(NC(=O)C3CCN(S(=O)(=O)c4cccc([N+](=O)[O-])c4)CC3)cc2)cc1	13µM*	u	-5	-13%	u
CC(C)NC(=O)N1CC[C@@]2(CCCN(C(=O)c3cc(C(F)(F)F)cc(C(F)(F)F)c3)C2)C1	x	-3%	x	x	x
O=C(Nc1c(C(=O)N2CCN(c3ccccc3F)CC2)oc2ccccc12)c1cccc(F)c1	x	13%	-16	0%	-16%
CCc1nn2c(=O)cc(COC(=O)c3cccs3)nc2s1	x	42%	16	-1%[7.34 µM]	-5%[7.34 µM]
COc1ccc(Nc2nc(N3CCCC3)nc(N3CCCC3)n2)c(OC)c1	10µM*	-16%	-92*	x	x
O=C(/C(=C/c1ccc(Cl)cc1)c1nc2ccccc2[nH]1)c1ccccc1	10µM*	u	-96*	u	u
N#CC(C#N)=C1C=CC=CN1/C(=C\c1ccco1)C(=O)c1ccc(Br)cc1	u	10µM*	-97*	u	u
CC(C)(C)c1ccc(OCCN2CCCC2)cc1	0%	4%	-10	-12%	-12%
Cc1nc2ccccn2c1C(=O)CSc1ccccc1Cl	u	25µM*	-66*	u	x
Cc1ccc(NC(=O)c2c(C)nc3sc(C(=O)NC4CCCC4)c(N)c3c2-c2ccco2)c(C)c1	u	-15%	6	-2%	-1%
Cc1cccn2c(Nc3ccccc3)c(-c3ccccn3)nc12	-7%	-29%	-66*	-7%	u
c1ccc(-c2csc(=Nc3cccnc3)n2CC2CCCO2)cc1 (stereo unspecified)	2%	-21%	-36	-9%	-12%
Cc1ccc(N(C)C)cc1	x	x	37	x	x
COc1ccc2c(c1)c(C(=O)O)c(C)n2-c1ccc(Cl)cc1	2%	-16%	-63*	x	x
COc1cc(OC)cc(C(=O)N2CCN(c3ccccc3F)CC2)c1	u	31%	-35	u	-9%
Cc1cc(C)nc(/N=C(\N)Nc2ccccc2-c2ccccc2)n1	u	18µM*	u	-30%	u
Cc1cccc(OCCC(=O)Nc2ccc(S(=O)(=O)N3CCCC3)cc2)c1	u	u	2	-29%	x
Cc1ccc(-n2nc3c(=O)n(C(C)C(=O)NCc4ccccc4C)nc(C)c3c2C)cc1 (stereo unspecified)	x	u	0	-16%	-4%
CCN(CC(=O)Nc1ccccc1OC)Cc1csc(CC(=O)Nc2ccc(C)cc2)n1	u	-22%	-11	-10%	i
O=C(NCc1ccco1)C1CCN(c2nnc(-n3cccc3)s2)CC1	-10%	-3%	-67*	-5%	i
CCOC(=O)c1c(NC(=O)CSc2nnc(-c3cccc(C)c3)n2CC)sc(C(C)=O)c1C	3.5µM*	u	22	u	x
CN(C)c1ccc(C(=O)NN2C(=O)c3ccccc3C2=O)cc1	11%	40%	-1	-11%	-2%

Bioassay records from PubChem.
